Test results: PubChem BioAssay (NCATS)

molecular target: Glucocorticoid receptor (Homo sapiens) (UniProt P04150); assay: GR-GFP Redistribution (AID 450;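 active = compounds whose dose series gives a full or clear partial fitted curve of increased nuclear translocation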); settings: U2OS GR-GFP nuclear translocation, laser cytometry, 2 h
Potency is read from the fitted curve at half-maximal effect.

Chain of Glucocorticoid receptor (Homo sapiens) (P04150 whole entry, looked up, the tested form may be a part): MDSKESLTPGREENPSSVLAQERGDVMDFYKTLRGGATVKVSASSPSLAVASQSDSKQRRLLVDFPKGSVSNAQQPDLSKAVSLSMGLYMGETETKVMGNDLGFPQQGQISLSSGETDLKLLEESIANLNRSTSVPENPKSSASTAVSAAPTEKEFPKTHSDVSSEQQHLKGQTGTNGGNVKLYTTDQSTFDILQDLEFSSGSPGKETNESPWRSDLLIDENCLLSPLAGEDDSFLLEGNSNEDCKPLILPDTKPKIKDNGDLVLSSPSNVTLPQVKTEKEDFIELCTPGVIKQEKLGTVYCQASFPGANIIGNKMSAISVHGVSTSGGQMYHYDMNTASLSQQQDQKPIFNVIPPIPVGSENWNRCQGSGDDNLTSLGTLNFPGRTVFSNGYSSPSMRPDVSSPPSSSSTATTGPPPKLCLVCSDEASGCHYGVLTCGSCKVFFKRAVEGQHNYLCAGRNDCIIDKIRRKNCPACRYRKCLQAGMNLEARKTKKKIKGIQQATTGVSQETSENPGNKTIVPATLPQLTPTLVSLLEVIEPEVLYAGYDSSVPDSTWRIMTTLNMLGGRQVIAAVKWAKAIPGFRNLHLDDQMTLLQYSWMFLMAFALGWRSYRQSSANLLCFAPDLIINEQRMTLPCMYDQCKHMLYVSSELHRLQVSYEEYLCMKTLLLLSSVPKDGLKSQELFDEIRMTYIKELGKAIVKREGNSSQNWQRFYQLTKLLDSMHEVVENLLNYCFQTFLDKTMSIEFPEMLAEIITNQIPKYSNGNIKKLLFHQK

Potency, inactive:
Cc1cnc(CNc2cc(-c3c(C)noc3C)ncn2)cn1 > 46 µM
COc1ncc2nc(CCc3ccccc3)c(=O)n(Cc3ccc(F)cc3)c2n1 > 9.22 µM
O=c1c(-c2ccc(F)c(F)c2)nc2cncnc2n1Cc1ccc(F)cc1 > 9.22 µM
COc1ncc2nc(-c3ccc(F)cc3)c(=O)n(CCC#N)c2n1 > 9.22 µM
COc1ccc(-c2nc3cnc(N4CCN(C)CC4)nc3n(CCC#N)c2=O)cc1 > 9.22 µM
COc1ccc(CNc2ncncc2-c2ccoc2)c(OC)c1 > 46 µM
COc1ccc(Oc2ncc3nc(C)c(=O)n(CCc4ccccc4)c3n2)cc1 > 9.22 µM
CN(C)c1ccc(-c2nc(NC3CCNCC3)c3ccccc3n2)cc1 > 46 µM
O=c1cnc2cnc(Oc3ccccc3)nc2n1C[C@H]1CCCO1 > 9.22 µM
COc1cccc(Cn2c(=O)c(C)nc3cnc(N4CCOCC4)nc32)c1 > 9.22 µM
CNc1nc(-c2ccc(N(C)C)cc2)nc2ccccc12 > 46 µM
O=c1c(-c2ccc(F)c(F)c2)nc2cncnc2n1Cc1ccccc1 > 9.22 µM
COc1ncc2nc(CCc3ccccc3)c(=O)n(Cc3cccs3)c2n1 > 9.22 µM
O=c1c(-c2ccccc2)nc2cncnc2n1Cc1ccc(F)cc1 > 9.22 µM
Cc1cnc(CNc2nc(-c3ccc4c(c3)OCO4)nc3ccccc23)cn1 > 46 µM
COc1cccc(Cn2c(=O)cnc3cnc(N4CCOCC4)nc32)c1 > 9.22 µM
COc1ccc(Oc2ncc3ncc(=O)n(Cc4cccc(OC)c4)c3n2)cc1 > 9.22 µM
COc1ccc(Oc2ncc3ncc(=O)n(CCC#N)c3n2)cc1 > 9.22 µM
COCCn1c(=O)c(C)nc2cnc(OCc3ccccc3)nc21 > 9.22 µM
COc1cccc(Cn2c(=O)c(C)nc3cnc(Oc4ccccc4)nc32)c1 > 9.22 µM

molecular target: Glucocorticoid receptor (Homo sapiens) (UniProt P04150); assay: GR-EFC Redistribution (AID 451); settings: CHO-K1 GR-EFC translocation, beta-gal luminescence, 2 h
Procedure, shortened: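 Translocation of GR-ED fusion to nuclear EA restores b-gal, read by luminescence after 1 h room-temperature detection. Engineered CHO-K1 biosensor cells, 1,000/well, exposed 2 h at 37 C to titrations up to 46 uM final.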

Potency, inactive:
O=S(=O)(c1ccccc1)N1CCC2(CCCN(Cc3nccs3)C2)CC1 > 46 µM
Cc1cnc(CNc2cc(-c3c(C)noc3C)ncn2)cn1 > 46 µM
N#Cc1cccc(NC(=O)N2CCCC3(CCN(C(=O)c4csnn4)CC3)C2)c1 > 46 µM
COc1ncc2nc(CCc3ccccc3)c(=O)n(Cc3ccc(F)cc3)c2n1 > 46 µM
O=C(c1cnccn1)N1CCC2(CC1)CN(Cc1cc(C(F)(F)F)cc(C(F)(F)F)c1)C2 > 46 µM
O=c1c(-c2ccc(F)c(F)c2)nc2cncnc2n1Cc1ccc(F)cc1 > 46 µM
Cn1cccc1C(=O)N1CCC2(CCCN(c3ccccn3)C2)CC1 > 46 µM
COc1ncc2nc(-c3ccc(F)cc3)c(=O)n(CCC#N)c2n1 > 46 µM
N#Cc1cccc(NC(=O)N2CCCC3(CCN(C(=O)c4cccc(F)c4)CC3)C2)c1 > 46 µM
O=C(c1cnccn1)N1CCC2(CCCN(Cc3nccs3)C2)CC1 > 46 µM
Cn1cccc1C(=O)N1CCC2(CCN(Cc3nccs3)CC2)CC1 > 46 µM
COc1ccc(-c2nc3cnc(N4CCN(C)CC4)nc3n(CCC#N)c2=O)cc1 > 46 µM
COc1ccc(CNc2ncncc2-c2ccoc2)c(OC)c1 > 46 µM
N#Cc1ccc(CN2CCCC3(CCN(S(=O)(=O)c4ccccc4)CC3)C2)cc1 > 46 µM
O=S(=O)(c1ccccc1)N1CCC2(CCCN(Cc3ccncc3)C2)CC1 > 46 µM
COc1ccc(Oc2ncc3nc(C)c(=O)n(CCc4ccccc4)c3n2)cc1 > 46 µM
CN(C)c1ccc(-c2nc(NC3CCNCC3)c3ccccc3n2)cc1 > 46 µM
O=c1cnc2cnc(Oc3ccccc3)nc2n1C[C@H]1CCCO1 > 46 µM
COc1cccc(Cn2c(=O)c(C)nc3cnc(N4CCOCC4)nc32)c1 > 46 µM
N#Cc1cccc(NC(=O)N2CCCC3(CCN(C(=O)c4cc(C(F)(F)F)cc(C(F)(F)F)c4)CC3)C2)c1 > 46 µM
O=S(=O)(c1ccccc1)N1CCC2(CC1)CN(Cc1ccccc1)C2 > 46 µM
O=C(c1ccncc1)N1CCC2(CCCN(Cc3ccccc3)C2)CC1 > 46 µM
CNc1nc(-c2ccc(N(C)C)cc2)nc2ccccc12 > 46 µM
O=c1c(-c2ccc(F)c(F)c2)nc2cncnc2n1Cc1ccccc1 > 46 µM
COc1ncc2nc(CCc3ccccc3)c(=O)n(Cc3cccs3)c2n1 > 46 µM
O=C(Nc1ccccc1)N1CC2(CCN(C(=O)c3cc(C(F)(F)F)cc(C(F)(F)F)c3)CC2)C1 > 46 µM
COc1ccccc1CN1CCC2(CCNCC2)CC1 > 46 µM
O=c1c(-c2ccccc2)nc2cncnc2n1Cc1ccc(F)cc1 > 46 µM
O=C(c1cc(C(F)(F)F)cc(C(F)(F)F)c1)N1CCC2(CCCN(Cc3ccncc3)C2)CC1 > 46 µM
Cn1c(=O)c(-c2cccs2)nc2cnc(Oc3ccccc3)nc21 > 46 µM
Cc1cnc(CNc2nc(-c3ccc4c(c3)OCO4)nc3ccccc23)cn1 > 46 µM
COc1cccc(Cn2c(=O)cnc3cnc(N4CCOCC4)nc32)c1 > 46 µM
COc1ccc(Oc2ncc3ncc(=O)n(Cc4cccc(OC)c4)c3n2)cc1 > 46 µM
COc1ccc(Oc2ncc3ncc(=O)n(CCC#N)c3n2)cc1 > 46 µM
O=C(Oc1ccccc1)N1CCC2(CCCN(c3ccc(-c4ccccc4)cc3)C2)CC1 > 46 µM
COCCn1c(=O)c(C)nc2cnc(OCc3ccccc3)nc21 > 46 µM
COc1cccc(Cn2c(=O)c(C)nc3cnc(Oc4ccccc4)nc32)c1 > 46 µM
CC(=O)N1CCC[C@@]2(CCN(c3ccccc3)C2)C1 > 46 µM
